rCAG RNA binder: r(CAG) repeat RNA binding; TO-PRO-1 dye displacement fluorescence; inhibition, % at 3 µM; 1.3% of 370,000 active; AID 651821;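 active = inhibition above the plate cutoff, the mean of all test compounds on that plate plus 3 SD, cut at about 35% in these data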;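 also: 0% = DMSO alone and 100% = 100 µM mitoxantrone as full dye displacement; higher means more dye released from RNA so lower well fluorescence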
PRMT1 FP inh: PRMT1 (human) inhibition, primary screen. 1.3% of 370,000 active. inhibition, % at 2.79 µM. recombinant PRMT1, activity-based probe fluorescence polarization. Q99873;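 active = inhibition above about 21% made by adding two undisclosed values, limit read from the data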
ABHD5 PLIN5 PPI: inhibitors of human ABHD5-perilipin-5 interaction | inhibition, % at 4 µM | 0.78% of 360,000 active | Split G. princeps luciferase complementation, luminescence, 4 h | Q00G26+Q8WTS1 | AID 602281;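 active = inhibition above the mean inhibition across every tested compound plus 3 SD, cut at about 22% in these data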;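 also: 0% = DMSO only wells and the 100% control is not disclosed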
TLR9-MyD88 inh: inhibitors of human TLR9-MyD88 binding; Q9NR96+Q99836; CHO BLA complementation TLR9-MyD88, CCF4 FRET ratio; inhibition, % at 4.98 µM; 0.21% of 340,000 active; AID 504734;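 active = inhibition above the mean over all tested compounds plus 3 SD, cut at about 21% in these data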;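 also: 0% = DMSO only wells and 100% = clavulanate BLA inhibitor control wells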
NOD2 RIPK2 PPI: inhibitors of human NOD2-RIPK2 interaction; CHO BLA complementation NOD2-RIPK2, CCF4 ratio; inhibition, % at 4.98 µM; 0.38% of 360,000 active; AID 624267; in the data active = inhibition above about 21%;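 also: 0% = vehicle only and 100% = reference blocker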
Target sequence (O43353 whole entry, looked up): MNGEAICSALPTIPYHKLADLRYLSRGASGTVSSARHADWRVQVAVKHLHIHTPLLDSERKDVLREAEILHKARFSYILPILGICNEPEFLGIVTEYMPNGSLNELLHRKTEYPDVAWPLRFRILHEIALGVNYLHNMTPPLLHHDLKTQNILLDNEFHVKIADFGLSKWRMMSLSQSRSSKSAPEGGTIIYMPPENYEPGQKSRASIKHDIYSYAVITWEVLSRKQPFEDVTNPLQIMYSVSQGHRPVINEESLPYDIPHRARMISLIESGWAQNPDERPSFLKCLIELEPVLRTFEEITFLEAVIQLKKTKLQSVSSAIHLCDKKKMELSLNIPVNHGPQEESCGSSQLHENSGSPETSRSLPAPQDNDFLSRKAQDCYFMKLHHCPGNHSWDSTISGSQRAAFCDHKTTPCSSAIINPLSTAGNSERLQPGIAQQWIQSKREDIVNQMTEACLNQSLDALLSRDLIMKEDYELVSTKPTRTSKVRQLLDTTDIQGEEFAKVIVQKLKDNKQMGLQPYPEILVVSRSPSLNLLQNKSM
TLR4-MyD88 BLA: inhibitors of human TLR4-MyD88 binding. 0.18% of 200,000 active. inhibition, % at 8.4 µM. HeLa CL3-4 TLR4/MyD88 BLA complementation, FRET ratio; in the data active = inhibition above about 25%;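 also: 0% = vehicle and 100% = reference inhibitor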
PRMT1 confirm: confirmation of human PRMT1 inhibitors; inhibition, % at 2.79 µM; recombinant His-PRMT1, activity-based probe fluorescence polarization; shares compounds with PRMT1 FP inh; 42% of 3,300 active;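 active = mean inhibition across replicates above the hit cutoff derived for the earlier primary screen, cut at about 22% in these data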
* = called active by the depositor; · = no result shown. This is a sample that favours compounds with a hit; in the whole collection about 3.3% have one here.

SMILES	rCAG RNA binder	PRMT1 FP inh	ABHD5 PLIN5 PPI	TLR9-MyD88 inh	NOD2 RIPK2 PPI	TLR4-MyD88 BLA	PRMT1 confirm
CC(C)c1nnc(SCC(=O)NCCC2=CCCCC2)n1N	-2	34*	-11	-8	-7	8	39*
NC(=O)c1c(N)sc2c1CCCC2	19	41*	-2	-5	13	1	29*
O=S(=O)(c1cnc(Cl)c(Cl)c1)N1CCN(c2ncccn2)CC1	-4	-2	-3	-6	0	·	·
Cc1c(Cl)cccc1NC(=O)CSCc1cc(=O)[nH][nH]1	27	28*	-13	7	-5	-7	6
COc1ccc(C(=O)Cn2c(NCCCO)nc3ccccc32)cc1OC	-5	48*	0	3	-5	·	6
O=C(/C=C/c1ccco1)NCc1ccc(F)cc1	9	38*	17	1	9	-5	15
COCCSc1ccccc1C(=O)N1CCc2ccccc2C1	-5	0	-1	-12	-2	12	·
CO[C@@]1(NC(=O)C2SC(=C(C(N)=O)C(=O)O)S2)C(=O)N2C(C(=O)O)=C(CSc3nnnn3C)CS[C@@H]21 (stereo not given in full)	6	37*	3	6	-20	·	19
COc1cccc(CNC(=O)CCCc2nnc3n(C)c(=O)c4sccc4n23)c1	0	0	-5	8	3	·	·
COc1ccc(NC(=O)c2cc(C3CCCCN3C(=O)CCCc3ccccc3)on2)c(C)c1 (stereo not given)	2	-1	0	·	-2	·	·
Cn1c(=O)c2c([nH]c(=S)n2CCCc2ccccc2)n(C)c1=O	0	41*	-10	0	-1	·	64*
O=c1c2ccccc2nc2c3ccccc3c(NCCN3CCOCC3)nn12	2	-1	·	·	·	-2	·
O=C1CCCC2=C1Sc1ccccc1N2	-8	37*	0	·	-13	·	17
Cc1nnc(SCC2=C(C(=O)O)N3C(=O)C(NC(=O)C(C)n4nc(C(F)(F)F)cc4C)C3SC2)s1 (stereo not given)	17	28*	16	1	2	-18	10
CC(=O)Nc1ccc(SCC(=O)c2c(N)n(Cc3ccccc3)c(=O)n(C)c2=O)cc1	0	25*	-4	0	-2	·	18
CC1=C([N+](=O)[O-])C(c2ccc(Cl)cc2)NC(=O)N1 (stereo not given)	2	4	-4	3	-8	·	·
Oc1ccccc1OCc1nc2ccccc2s1	3	28*	-9	-1	-1	-5	10
c1nc(SSc2ncnc3nc[nH]c23)c2[nH]cnc2n1	1	48*	-18	-8	-1	·	96*
COc1cc(C(=O)NCc2nnc(SCC(=O)Nc3nc4ccccc4s3)o2)cc(OC)c1OC	20	65*	-4	0	8	-13	5
CCc1c(O)nc(SCC(=O)Nc2ccccc2)n(-c2ccccc2C)c1=O	5	36*	11	4	-3	·	20
Cc1nc(C)c(C(=O)OCC(=O)Nc2ccc(C)c(C)c2)s1	4	0	0	-1	-3	·	·
Cc1ccc(NC2=NCCC2)cc1Cl	1	-4	-2	3	-7	-1	·
CCc1ccc(N2C(=O)CN(Cc3cccs3)C2=S)cc1	3	-1	-1	1	14	2	·
NC(COCc1ccccc1)c1csc(Nc2ccccn2)n1 (stereo not given)	6	-2	-1	·	3	·	·
O=C(c1cccs1)N1CCN(Cc2cccc([N+](=O)[O-])c2)CC1	-6	0	-4	8	-8	-5	·
CC(=Cc1ccccc1)C(=O)c1ccccc1	0	-4	-5	0	5	·	·
CN1CCn2cnc(C(=O)Nc3ccc(CNC(=O)OC(C)(C)C)cc3)c2C1=O	0	6	5	2	-3	·	·
COc1cc2c(cc1OC)-c1cc(Nc3cccc(C)c3)nc(=O)n1CC2	8	-2	2	-1	-4	·	·
NC(=O)CSc1nc2scc(-c3ccco3)c2c(=O)n1-c1ccccc1	12	76*	49*	-27	3	-6	9
Cc1c(OCC(=O)NC(Cc2ccc(Cl)cc2)C(=O)O)ccc2c1oc(=O)c1ccccc12 (stereo not given)	13	0	-4	-3	-4	·	·

From PubChem BioAssay
